Values joined by “and” are separate entries in the source; they are usually repeats but may differ in a detail not shown here. Identical values can stand only once. Active and inactive are the calls of the source. Rule as the data show it, unless noted: active = parasite load remaining mostly below about 12% (no sharp cut-off); inactive = mostly above about 10%.

Test [1] can be described thus: P. berghei load reduction in hepatocytes – cell-based, HepG2, luciferase luminescence, HepG2 viability, primary screen (AID 624349).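 Also: 100% = mean of DMSO negative control wells on the same plate.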 Conditions: P. berghei liver stage in HepG2, luciferase luminescence, concentration not given here; parasite load remaining: stronger effect = lower value; viability: measured here: HepG2 viability without parasites.
A short description of test [2]: Wnt pathway potentiators raising nuclear beta-catenin – imaging, WNT3A-conditioned medium, mouse C2C12, NPC library, primary screen (AID 1117326; in the data active = nuclear beta-catenin stimulation mostly above about 4.2%, no sharp cut-off; inactive = mostly below about 10%). As to conditions: stronger effect = higher value.
A short description of test [3]: stimulators of insulin release from INS-1E, primary screen, cell-based, 5 mM glucose, NPC library (AID 1117329;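 active = compound raises insulin release from rat beta cells at 5 mM glucose, no numeric limit stated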). Conditions: rat INS-1E insulin secretion, at 10 µM, stronger effect = higher value.
A short description of test [4]: growth inhibition of GSK3B-pretreated HCT116 cells – cell-based, CellTiter-Glo, 0.2 to 20 µM (AID 1117336;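 active = compounds lowering colon cancer cell viability after pretreatment blocking the GSK3B kinase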). As to conditions: HCT116 viability after GSK3B inhibitor, at 20 µM, stronger effect = higher value.
Test [5] in a line: inhibition of endothelial tube formation, primary screen, imaging, VEGF stimulated, CD31 staining, tube area, NPC library (AID 1117340;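 active = compound that reduces growth-factor-driven endothelial tube area in a mixed cell culture, no cutoff stated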). As to conditions: VEGF-stimulated ADSC/ECFC co-culture, at 10 µM, stronger effect = higher value.
Test [6] in a line: GLP1 release stimulators, primary, NCI-H716, NPC library (AID 1117341;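 active = compound raises GLP1 secretion from the human gut endocrine cells, with no numeric limit stated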). As to conditions: NCI-H716 cells, at 10 µM, stronger effect = higher value.
The nature of test [7]: HCT116 colon cancer cell growth inhibition, primary screen, CellTiter-Glo luminescence, NPC library (AID 1117342;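 active = compounds that lower survival of HCT116 colon cancer cells in the luminescence readout, no numeric limit stated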). As to conditions: at 20 µM (top of the series). A general note: Cellular ATP, detected with luciferase, serves as a proxy for viable cell number.
Test [8] in a line: reduced SW480 viability measured with CellTiter-Glo, NPC library, primary (AID 1117343;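 active = compounds that lower viability of the colon cancer cells in the luminescence readout, with no numeric limit stated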). Conditions: CellTiter-Glo luminescence; at 20 µM (top of the series) unless noted.
Test [9] is described as follows: NPC library primary testing for decreased DLD-1 cell viability via CellTiter-Glo (AID 1117346;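 active = compounds that lower survival of DLD-1 colon cancer cells in the luminescence readout, no cutoff given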). Conditions: DLD-1 viability, CellTiter-Glo luminescence; at 20 µM (top of the series).
Test [10] in a line: EMT-state selective cytotoxicity in co-culture – imaging, PC-3E GFP, TEM4-18 mCherry, primary screen (AID 1345086;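 active = compounds killing one labelled cell type while sparing the other, by normalised counts and ratio limits, not self-fluorescent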;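 also: cells exposed to compound for 72 h before imaging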;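 as to red/green cell ratio (normalised): normalised mesenchymal count divided by normalised epithelial count so high means epithelial killing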). Conditions: PC-3E GFP / TEM4-18 mCherry co-culture, imaging cell counts, at 1 µM.
Test [11] is described as follows: viability loss with induced miR-34 in A549 – imaging, A549 dox-inducible miR-34, nuclei and caspase counts, primary screen (AID 1347080;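 active = compounds whose cell count with miR-34 switched on is under 0.7 times the count with it off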). Conditions: A549 miR-34 inducible, Hoechst nuclei count, 48 h.
Test [12] addresses NAD(+) hydrolase SARM1 (Homo sapiens) (UniProt Q6SZW1). Kind of test: blocking NAD cleavage by SARM1 SAM-TIR – cell lysate, NAD-Glo luminescence (AID 1508614;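 active = compound whose remaining NAD level is above about 45 nM, limit read from the data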;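 also: higher remaining NAD means stronger inhibition of SARM1 NADase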). As to conditions: SAM-TIR HEK293T lysate NADase, at 1 µM, stronger effect = higher value.

NAD(+) hydrolase SARM1 (Homo sapiens), sequence (Q6SZW1 whole entry, looked up): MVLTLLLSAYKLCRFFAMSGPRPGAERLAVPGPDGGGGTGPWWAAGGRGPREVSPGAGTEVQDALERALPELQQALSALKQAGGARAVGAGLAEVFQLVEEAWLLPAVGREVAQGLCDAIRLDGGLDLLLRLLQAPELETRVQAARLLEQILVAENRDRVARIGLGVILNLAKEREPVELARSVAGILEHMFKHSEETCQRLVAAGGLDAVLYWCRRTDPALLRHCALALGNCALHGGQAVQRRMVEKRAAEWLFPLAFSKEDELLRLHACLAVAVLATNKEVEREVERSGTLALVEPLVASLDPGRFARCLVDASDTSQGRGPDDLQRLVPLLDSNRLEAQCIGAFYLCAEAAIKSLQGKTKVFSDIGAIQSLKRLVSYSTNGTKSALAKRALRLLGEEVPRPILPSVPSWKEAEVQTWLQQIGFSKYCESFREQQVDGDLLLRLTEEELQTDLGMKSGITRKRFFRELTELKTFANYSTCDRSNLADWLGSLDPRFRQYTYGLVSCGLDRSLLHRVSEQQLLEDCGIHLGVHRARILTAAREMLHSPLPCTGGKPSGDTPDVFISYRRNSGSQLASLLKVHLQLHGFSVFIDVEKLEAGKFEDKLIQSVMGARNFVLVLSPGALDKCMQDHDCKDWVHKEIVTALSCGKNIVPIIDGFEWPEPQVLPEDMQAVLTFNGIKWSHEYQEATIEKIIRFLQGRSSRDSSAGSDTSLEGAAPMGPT

A word on the viability: it is a read-out of living cells in per cent, often relative to untreated cells. Consider `CC[C@@H](CO)NCCN[C@@H](CC)CO`, for which the parasite load remaining in test [1] was 80.8% (inactive) and 73.3% (inactive). Also, in test [1], the viability is 73% and 99%. For the same compound, the nuclear beta-catenin stimulation in test [2] (at 10 µM) was 0.5% (inactive); in test [2] (stimulation, at 2 µM) it was 4.7%. The insulin secretion stimulation in test [3] was 2.6% (inactive). For the same compound, the viability decrease in [4] is -8% (inactive). Moreover, the tube area decrease in [5] is 14.4% (inactive). The GLP1 secretion stimulation in [6] was -1.2% (inactive). The inhibition of viability in test [7] is -4.17% (inactive). Further, the viability decrease (inhibition) in [8] is 11.7% (inactive); in test [9], -13% (inactive). For the same compound, in test [10] (actives lie on both sides, counts scaled to control wells, 1 = unselective), the red/green cell ratio (normalised) was 0.98 (inactive). Moreover, the normalised cell number in [10] (measured here: epithelial PC-3E GFP cell survival) is 0.99; in test [10] (measured here: mesenchymal TEM4-18 mCherry cell survival), 0.97. Also, the fold change was 0.901 (inactive) in test [11] (stronger effect = lower value, cell number ratio, induced over uninduced) and 1.1 in test [11] (measured here: relative caspase fold change +Dox/-Dox). The cell count in [11] (measured here: total cells with miR-34 induction, stronger effect = lower value) amounted to 11300; in test [11] (measured here: total cells without miR-34 induction), 12600. In addition, in [12], the remaining NAD is 10 nM (inactive).

Values taken from PubChem BioAssay.
